Ten molecules from ChEMBL document CHEMBL3988442, “University of Dundee, Small-Polar-MMV Screening Library” (2021) can be followed below.

For some assays here: Entries with a potency or affinity are not part of this list.

Holding throughout (design): scale not given: direction of the effect not stated beside the values
Assay [1] has as its target Protein translocase subunit SecA (Escherichia coli (strain K12)) (UniProt P10408). As to the kind of experiment: Assay to Identify E. coli SecA ATPase Inhibitors. In kind it is functional. As to conditions: 30 µM.
Assay [2] has as its target T1, Ubiquitin-activating enzyme e1, putative (Leishmania donovani (strain BPK282A1)) (UniProt E9BSI1).
T1 sequence (whole entry): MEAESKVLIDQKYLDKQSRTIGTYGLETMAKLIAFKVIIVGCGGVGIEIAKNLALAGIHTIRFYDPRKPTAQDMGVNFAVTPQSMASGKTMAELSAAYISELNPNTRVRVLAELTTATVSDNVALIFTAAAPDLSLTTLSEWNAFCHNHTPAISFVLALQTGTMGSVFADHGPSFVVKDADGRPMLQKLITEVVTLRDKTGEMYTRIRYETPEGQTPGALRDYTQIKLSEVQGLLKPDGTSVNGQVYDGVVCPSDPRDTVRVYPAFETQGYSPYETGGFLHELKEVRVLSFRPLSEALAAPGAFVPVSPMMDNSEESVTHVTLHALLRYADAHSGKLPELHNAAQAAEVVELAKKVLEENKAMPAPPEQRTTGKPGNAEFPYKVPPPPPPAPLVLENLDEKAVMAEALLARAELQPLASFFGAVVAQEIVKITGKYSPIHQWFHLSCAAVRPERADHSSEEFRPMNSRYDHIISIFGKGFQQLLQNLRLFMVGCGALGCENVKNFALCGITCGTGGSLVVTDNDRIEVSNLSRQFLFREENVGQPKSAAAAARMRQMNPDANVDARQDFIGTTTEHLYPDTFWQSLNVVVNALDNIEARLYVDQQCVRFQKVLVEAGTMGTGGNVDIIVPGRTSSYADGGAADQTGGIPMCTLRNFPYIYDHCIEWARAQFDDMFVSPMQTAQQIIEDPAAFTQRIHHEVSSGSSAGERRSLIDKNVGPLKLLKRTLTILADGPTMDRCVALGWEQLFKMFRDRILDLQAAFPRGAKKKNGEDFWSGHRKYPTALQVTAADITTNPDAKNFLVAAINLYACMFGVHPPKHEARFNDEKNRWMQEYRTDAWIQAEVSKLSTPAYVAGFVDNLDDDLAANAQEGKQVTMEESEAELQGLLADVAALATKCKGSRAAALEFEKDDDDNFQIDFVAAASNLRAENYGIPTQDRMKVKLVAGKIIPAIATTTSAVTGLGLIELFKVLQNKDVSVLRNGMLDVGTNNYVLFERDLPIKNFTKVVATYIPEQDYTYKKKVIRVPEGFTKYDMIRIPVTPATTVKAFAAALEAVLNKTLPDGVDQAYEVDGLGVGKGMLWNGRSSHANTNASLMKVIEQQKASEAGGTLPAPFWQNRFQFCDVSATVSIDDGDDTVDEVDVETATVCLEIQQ
As to the kind of experiment: Leishmania donovani Ubiquitin Activating Enzyme (LdE1). The assay is classed as functional. As to conditions: 30 µM.

The target in assay [3] is AMP-activated protein kinase, AMPK (Homo sapiens) (UniProt P54646+O43741+P54619+Q9UGJ0+Q9Y478+Q13131+Q9UGI9). As to the kind of experiment: AMP-dependent Kinase enzyme assay. An in vitro enzyme assay that detects ADP turnover that is directly proportional to AMPK activity. This uses naive AMPK that is activated during the assay with MK-8722. The assay is classed as functional. The following applies: 30 µM.

Assay [4] concerns the target Sialic acid-binding Ig-like lectin 9 (Homo sapiens) (UniProt Q9Y336). Kind of assay: Hs-Siglec9 ALPHAscreen SOP 20170721. As to conditions: 10 µM. For orientation: Bead proximity is the source of the signal in Alpha formats.
Assay [5] has as its system Trypanosoma cruzi. Kind of assay: Trypanosoma cruzi phosphomannomutase and mannose-1-phosphate guanylyltransferase assay. The assay is classed as functional. As to conditions: 10 µM.
Assay [6] addresses T2, Arginase-2, mitochondrial (Homo sapiens) (UniProt P78540).
T2 sequence (whole entry): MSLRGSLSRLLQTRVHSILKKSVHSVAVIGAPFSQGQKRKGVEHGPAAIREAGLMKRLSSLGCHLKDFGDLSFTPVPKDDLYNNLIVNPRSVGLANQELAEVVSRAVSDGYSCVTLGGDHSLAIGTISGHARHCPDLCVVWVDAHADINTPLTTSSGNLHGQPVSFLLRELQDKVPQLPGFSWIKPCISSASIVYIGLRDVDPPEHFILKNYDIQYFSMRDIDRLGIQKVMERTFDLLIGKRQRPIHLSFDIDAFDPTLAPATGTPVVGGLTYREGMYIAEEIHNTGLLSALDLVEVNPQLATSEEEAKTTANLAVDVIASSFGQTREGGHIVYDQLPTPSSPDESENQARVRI
Kind of assay: in vitro enzyme assay to detect the production of urea directly proportional to the activity of Arginase II. Also: in the data most compounds retested in dose-response had high values. In kind it is functional. As to conditions: 33.3 µM.

In assay [7] the target is T3, Proteasome subunit beta (Trypanosoma cruzi) (UniProt O96673).
T3 sequence (whole entry): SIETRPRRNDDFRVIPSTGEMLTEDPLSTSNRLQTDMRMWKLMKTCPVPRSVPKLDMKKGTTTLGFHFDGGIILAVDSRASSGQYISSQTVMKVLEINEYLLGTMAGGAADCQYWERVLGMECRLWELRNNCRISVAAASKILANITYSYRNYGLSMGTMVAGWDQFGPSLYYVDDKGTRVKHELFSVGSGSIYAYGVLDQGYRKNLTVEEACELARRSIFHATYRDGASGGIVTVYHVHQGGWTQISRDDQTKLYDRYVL
Kind of assay: Trypanosoma cruzi proteasome chymotrypsin-like activity (TcProtChymo) assay. Also: in the data most compounds retested in dose-response had high values. In kind it is functional. The following applies: 9.37 µM.

The species entered for assay [8] is Homo sapiens. Kind of assay: To identify inhibition of the IFN signalling (Jak-Stat) pathway via expression of an eGFP reporter gene under the control of an IFN-stimulated response element (ISRE) containing MxA promoter. In kind it is functional. As to conditions: 30 µM. On the technique in general: In a reporter assay the amount or activity of a reporter protein is the signal.

Assay [9] concerns the target T4, Tyrosyl-tRNA synthetase, putative (Trypanosoma cruzi (strain CL Brener)) (UniProt Q4DSP6).
T4 sequence (whole entry): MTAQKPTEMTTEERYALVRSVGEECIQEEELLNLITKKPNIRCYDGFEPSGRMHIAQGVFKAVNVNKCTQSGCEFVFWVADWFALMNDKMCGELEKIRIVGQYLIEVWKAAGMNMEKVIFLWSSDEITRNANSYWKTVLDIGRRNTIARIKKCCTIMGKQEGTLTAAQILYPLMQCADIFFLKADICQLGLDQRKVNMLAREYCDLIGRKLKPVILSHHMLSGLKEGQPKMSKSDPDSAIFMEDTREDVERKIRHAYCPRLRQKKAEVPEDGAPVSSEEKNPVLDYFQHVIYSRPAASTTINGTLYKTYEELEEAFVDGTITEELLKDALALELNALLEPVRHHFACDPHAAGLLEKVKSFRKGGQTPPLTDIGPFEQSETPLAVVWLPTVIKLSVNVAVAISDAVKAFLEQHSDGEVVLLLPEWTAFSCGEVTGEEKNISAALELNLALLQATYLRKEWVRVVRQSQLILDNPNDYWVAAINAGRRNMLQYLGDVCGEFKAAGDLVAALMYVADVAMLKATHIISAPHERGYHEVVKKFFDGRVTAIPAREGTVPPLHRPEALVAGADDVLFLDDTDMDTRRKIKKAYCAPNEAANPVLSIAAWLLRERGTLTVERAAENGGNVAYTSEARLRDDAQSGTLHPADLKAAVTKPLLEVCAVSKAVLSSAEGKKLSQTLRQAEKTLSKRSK
Kind of assay: Trypanosoma cruzi tyrosyl tRNA synthetase (TcYRS) _High Tyrosine SOP. Also: in the data most compounds retested in dose-response had high values. In kind it is functional. The following applies: 30 µM.

Assay [10] concerns the target T4, Tyrosyl-tRNA synthetase, putative (Trypanosoma cruzi (strain CL Brener)). Kind of assay: Trypanosoma cruzi tyrosyl tRNA synthetase (TcYRS) SOP. The assay is classed as functional. As to conditions: 30 µM.
Assay [11] deals with Chromo domain-containing protein 1 (Saccharomyces cerevisiae (strain ATCC 204508 / S288c) (Baker's yeast)) (UniProt P32657). Kind of assay: ScCHD-1 Enzyme Inhibition Assay. Also: in the data most compounds retested in dose-response had high values. In kind it is functional. The following applies: 30 µM.
Sequence of Chromo domain-containing protein 1 (Saccharomyces cerevisiae (strain ATCC 204508 / S288c) (Baker's yeast)) (P32657 whole entry, the tested form may be a part): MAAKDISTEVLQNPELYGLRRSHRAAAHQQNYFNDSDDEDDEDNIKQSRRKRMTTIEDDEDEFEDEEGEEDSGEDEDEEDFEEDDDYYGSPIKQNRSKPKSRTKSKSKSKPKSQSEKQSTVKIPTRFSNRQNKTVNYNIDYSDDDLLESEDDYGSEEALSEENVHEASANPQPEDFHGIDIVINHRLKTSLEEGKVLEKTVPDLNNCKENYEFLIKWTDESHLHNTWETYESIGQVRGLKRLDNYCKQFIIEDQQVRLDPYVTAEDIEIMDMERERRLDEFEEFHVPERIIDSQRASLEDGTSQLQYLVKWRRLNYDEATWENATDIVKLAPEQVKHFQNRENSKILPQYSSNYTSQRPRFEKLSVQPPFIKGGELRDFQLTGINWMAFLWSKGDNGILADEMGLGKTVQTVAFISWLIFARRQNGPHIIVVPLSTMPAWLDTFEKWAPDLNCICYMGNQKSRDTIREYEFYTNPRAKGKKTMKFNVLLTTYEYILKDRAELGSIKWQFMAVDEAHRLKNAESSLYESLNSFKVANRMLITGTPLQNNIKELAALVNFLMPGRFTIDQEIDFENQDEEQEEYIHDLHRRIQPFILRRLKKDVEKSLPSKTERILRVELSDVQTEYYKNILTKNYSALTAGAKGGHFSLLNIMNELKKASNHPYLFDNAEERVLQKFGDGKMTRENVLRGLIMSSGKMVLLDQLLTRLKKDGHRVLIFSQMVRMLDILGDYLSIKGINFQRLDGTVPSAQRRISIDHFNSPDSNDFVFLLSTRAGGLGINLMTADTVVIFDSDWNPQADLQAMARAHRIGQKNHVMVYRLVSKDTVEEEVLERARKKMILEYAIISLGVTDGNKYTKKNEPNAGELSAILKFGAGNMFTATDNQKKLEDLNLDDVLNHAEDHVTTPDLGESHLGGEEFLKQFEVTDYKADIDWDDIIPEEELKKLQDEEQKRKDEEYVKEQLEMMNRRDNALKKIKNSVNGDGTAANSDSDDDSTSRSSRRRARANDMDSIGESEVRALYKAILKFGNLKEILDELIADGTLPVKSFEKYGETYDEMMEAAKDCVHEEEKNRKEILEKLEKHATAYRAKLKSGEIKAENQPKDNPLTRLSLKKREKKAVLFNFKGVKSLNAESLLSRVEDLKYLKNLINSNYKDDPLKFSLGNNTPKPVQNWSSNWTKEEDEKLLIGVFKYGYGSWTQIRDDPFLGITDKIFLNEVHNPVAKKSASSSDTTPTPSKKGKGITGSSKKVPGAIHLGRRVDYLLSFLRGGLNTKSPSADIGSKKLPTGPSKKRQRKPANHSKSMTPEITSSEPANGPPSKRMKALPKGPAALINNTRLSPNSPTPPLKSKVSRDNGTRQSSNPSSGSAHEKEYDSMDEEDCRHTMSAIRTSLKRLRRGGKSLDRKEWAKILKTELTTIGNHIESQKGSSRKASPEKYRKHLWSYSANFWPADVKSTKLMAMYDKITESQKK

Sequence of Protein translocase subunit SecA (Escherichia coli (strain K12)) (P10408 whole entry): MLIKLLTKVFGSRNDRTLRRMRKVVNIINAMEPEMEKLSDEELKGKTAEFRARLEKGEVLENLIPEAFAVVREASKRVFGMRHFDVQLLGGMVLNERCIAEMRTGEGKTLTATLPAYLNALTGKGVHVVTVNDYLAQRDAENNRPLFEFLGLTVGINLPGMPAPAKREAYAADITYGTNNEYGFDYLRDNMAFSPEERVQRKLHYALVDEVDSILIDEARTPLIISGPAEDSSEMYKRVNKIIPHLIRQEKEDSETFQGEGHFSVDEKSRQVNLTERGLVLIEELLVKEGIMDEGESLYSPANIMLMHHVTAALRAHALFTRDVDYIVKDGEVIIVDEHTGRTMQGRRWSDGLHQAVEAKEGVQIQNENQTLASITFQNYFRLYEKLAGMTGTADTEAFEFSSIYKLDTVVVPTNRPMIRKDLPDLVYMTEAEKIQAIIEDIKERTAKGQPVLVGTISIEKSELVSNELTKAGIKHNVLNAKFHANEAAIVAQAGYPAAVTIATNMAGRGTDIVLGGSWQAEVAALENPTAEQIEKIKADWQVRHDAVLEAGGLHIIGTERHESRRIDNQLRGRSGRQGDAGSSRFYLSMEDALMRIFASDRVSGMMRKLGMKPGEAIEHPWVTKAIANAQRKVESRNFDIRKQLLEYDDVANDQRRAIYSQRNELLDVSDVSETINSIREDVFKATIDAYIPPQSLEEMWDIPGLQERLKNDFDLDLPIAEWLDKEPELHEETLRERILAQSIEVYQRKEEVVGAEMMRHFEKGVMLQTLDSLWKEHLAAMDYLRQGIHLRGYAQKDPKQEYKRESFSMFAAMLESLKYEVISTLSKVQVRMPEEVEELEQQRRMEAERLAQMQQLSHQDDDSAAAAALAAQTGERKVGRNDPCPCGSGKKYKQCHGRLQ
Sequence of Sialic acid-binding Ig-like lectin 9 (Homo sapiens) (Q9Y336 whole entry): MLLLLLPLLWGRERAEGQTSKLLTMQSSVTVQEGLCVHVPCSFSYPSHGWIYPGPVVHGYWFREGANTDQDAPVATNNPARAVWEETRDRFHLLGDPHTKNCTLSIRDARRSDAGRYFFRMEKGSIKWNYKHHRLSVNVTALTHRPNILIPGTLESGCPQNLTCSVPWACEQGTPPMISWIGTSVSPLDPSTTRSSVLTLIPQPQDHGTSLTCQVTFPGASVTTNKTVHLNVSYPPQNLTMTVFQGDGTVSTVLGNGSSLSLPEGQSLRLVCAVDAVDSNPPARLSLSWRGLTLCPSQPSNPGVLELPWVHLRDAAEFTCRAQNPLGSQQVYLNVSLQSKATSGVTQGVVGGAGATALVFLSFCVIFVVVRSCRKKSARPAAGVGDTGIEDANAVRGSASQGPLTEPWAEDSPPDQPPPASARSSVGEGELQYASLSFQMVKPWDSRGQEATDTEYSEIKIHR

In the case of `Cn1ccc(CN2CCC(CO)CC2)cc1=O`, the Percent Effect in assay [1] was -3.9%; in assay [2], -1.27%; in [3] it was 2.26%; in assay [4], 0.971%; in assay [5] it was -4.41%; in assay [6], 2.8%. Further, the Percent Effect is 1.03% in assay [7]; 26.1% in [8]; -2.08% in [9]; 10.1% in assay [10]; -1.56% in [11].

For `Cc1cnc(C(=O)N(CCN(C)C)Cc2ccc(Cl)cc2)cn1`, the Percent Effect in assay [1] was -0.752%; in assay [2], 20.8%; in assay [3], 5.67%; in [4], 9.21%; in [5], 4.37%; in [6], 9.71%. The Percent Effect is 15.3% in assay [7]; -3.66% in [8]; 4.21% in [9]; 10.3% in assay [10]; -4.76% in [11].

Consider `CCc1ccc(C(=O)N2CCC(c3nncn3CC)CC2)cc1`, for which the Percent Effect in assay [1] was -10%; in assay [2], 18.4%; in assay [3], -9.82%; in [4] it was -0.88%; in assay [5], 7.3%; in assay [6], -5.92%. The Percent Effect in assay [7] was 7.57%; in [8], 5.31%; in assay [9], 3.19%; in assay [10], 15.6%; in [11], -9.19%.

Regarding `COc1ccc2c(O)c(NC(=O)NCC3CC3)cnc2c1`, the Percent Effect in [1] is 1.05%; in assay [2] it was 14.9%; in assay [3], 9.57%; in [4], -7.59%; in [5], -1.38%; in assay [6] it was -4.87%. Further, the Percent Effect was 14.7% in [7]; 7.86% in [8]; 2.15% in assay [9]; 9.09% in [10]; -11.6% in [11].

As to `CCC[C@@H]1CN(S(=O)(=O)c2ccc(C)c(F)c2)C[C@H]1N(C)C`, the Percent Effect was -4.83% in assay [1]; 2.67% in [2]; -4.64% in assay [3]; -1.02% in assay [4]; -8.86% in assay [5]; 2.08% in [6]. The Percent Effect in [7] is 16.2%; in [8] it was 3.61%; in [9], 1.64%; in assay [10] it was 6.17%; in assay [11], -7.9%.

Regarding `Cc1cc2c(=O)n3c(nc2s1)CCN(Cc1ccncc1)CC3`, the Percent Effect is 2.21% in assay [1]; 4.05% in assay [2]; 13.8% in assay [3]; -10.1% in assay [4]; -4.94% in assay [5]; 5.8% in assay [6]. Besides, the Percent Effect in assay [7] was 4.21%; in assay [8], 19.7%; in [9], 3.23%; in assay [10] it was 9.09%; in assay [11] it was -10.3%.

Consider `O=C(NCCNc1ncccn1)Nc1cc(C(F)(F)F)c[nH]c1=O`, for which the Percent Effect in [1] was -4.49%; in [2] it was 8.11%; in [3], 2.74%; in [4] it was 1.17%; in assay [5], 1.02%; in assay [6], -2.4%. For the same molecule, the Percent Effect is 0.539% in assay [7]; 8.76% in assay [8]; 6.93% in assay [9]; 15.8% in assay [10]; -3.38% in assay [11].

For `CSc1nccn1-c1cccc(C(=O)NCc2nnc(C)n2C)c1`, the Percent Effect was -3.63% in assay [1]; 13.2% in assay [2]; -0.262% in assay [3]; 12.6% in assay [4]; 4.01% in assay [5]; 1.08% in assay [6]. In addition, the Percent Effect in [7] is 3.98%; in assay [8] it was 15.6%; in assay [9], 6.4%; in [10], 23.5%; in assay [11], -2.71%.

Take `Cc1noc(C)c1-c1cnc(CC2CCN(C(=O)c3cc[nH]n3)C2)cn1` (stereo not given): the Percent Effect in [1] is -0.461%; in assay [2] it was 9.46%; in assay [3] it was 11.7%; in assay [4], -4.31%; in assay [5] it was -2.37%; in [6], -2.09%. Moreover, the Percent Effect in assay [7] is 7.02%; in assay [8], 3.9%; in assay [9], 8.6%; in assay [10], 14.3%; in assay [11], -9.57%.

Take `CCN1C[C@@H]2[C@@H](OC)CCN(S(=O)(=O)c3ccccc3F)[C@@H]2C1`: the Percent Effect in assay [1] was -2.71%; in assay [2], 5.33%; in [3] it was 11.3%; in assay [4] it was 0.304%; in assay [5] it was -2.56%; in assay [6], 4.43%. Moreover, the Percent Effect in [7] was 0.793%; in [8], 4.67%; in assay [9], -1.06%; in [10], 3.85%; in assay [11] it was -0.244%.
